Molecules are shown by their SMILES. A number with no mark means an inactive call. Inconclusive results are not listed. The source made the active and inactive calls. Calls come from the whole dose curve; as a rule, active = well fitted curve in the direction sought with a large enough effect; inconclusive = small, poorly fitted or top-dose-only effect, or another doubt; inactive = no such curve, though single readings can be large; an effect the other way counts as inactive or inconclusive.

These results are taken from PubChem BioAssay (NCATS).

A short description of one assay: MultiTox-Fluor Cytotoxicity Assay - LYMP1-002 - Dead Cells (AID 960).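 For cytotoxicity (dead cells): cells exposed to compound for 16 h at 37 °C; 0% = DMSO and 100% = tetraoctylammonium bromide.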 Note: nearly all actives have a fitted effect of over 60% in size. Note: potency is the fitted concentration of half-maximal effect. The following applies: LYMP1-002 lymphoblastoid cells, dead-cell protease fluorescence; series mostly up to 46.1 µM; cytotoxicity (dead cells): at the top concentration. In a few lines:
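Readout: fluorescence at 485/520 from cell-impermeant bis-AAF-R110 cleaved by proteases leaking from damaged cells. LYMP1-002 lymphoblastoid line, 16 hr compound treatment at 37 C, concentration-response in qHTS format; Hill-equation AC50 values.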
As for `CC(C)=O`, the “cytotoxicity (dead cells)” value is 9.88%.
The same measure, in the same setting: as for `CCCCC/C=C\C/C=C\CCCCCCCC(=O)O`, the figure is 22.1%.
Regarding `CC(C)(C)NC(=O)[C@@H]1C[C@@H]2CCCC[C@@H]2CN1C[C@@H](O)[C@H](Cc1ccccc1)NC(=O)[C@H](CC(N)=O)NC(=O)c1ccc2ccccc2n1`, the Potency is 31.6 µM (active).
Consider `CCCCCCCC/C=C\CCCCCCCC(=O)O`, for which the “cytotoxicity (dead cells)” value is -14%.
Same read-out and setting: as for `CC1=C2[C@@H]([C@H](C)CC[C@H]2/C=C(\C)C(=O)O)[C@H](O)C1`, the figure is -13.5%; as for `CCOC(C)=O`, 14.6%; as for `Nc1ccn([C@H]2CS[C@@H](CO)O2)c(=O)n1`, 9.01%.
In the case of `O=S(=O)(O)O`, the Potency entry was “inactive”.
Consider `O=C(O)CCC(=O)C(=O)O`, for which the “cytotoxicity (dead cells)” value was 24.9%.
On to `Cc1ccccc1`, for which the Potency entry is “inactive”.
Take `CC(O)CO` (stereo unspecified): the Potency result was “inactive”.
On to `IC(I)I`, for which the “cytotoxicity (dead cells)” value is -4.07%.
Turning to `CCCCCCCC(=O)O`, the Potency entry is “inactive”.
Turning to `CCOc1ccc2c(c1)C(C)=CC(C)(C)N2`, the “cytotoxicity (dead cells)” value was 4.34%.

The next assay is described as follows: MultiTox-Fluor Cytotoxicity Assay - LYMP1-003 - Dead Cells (AID 961).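 For cytotoxicity (dead cells): 0% = DMSO and 100% = tetraoctylammonium bromide.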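 Note: cells exposed to compound for 16 h at 37 °C; nearly all actives have a fitted effect of over 70% in size.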 Note: potency is the fitted concentration of half-maximal effect. The settings on record: LYMP1-003 lymphoblastoid cells, dead-cell protease fluorescence; series mostly up to 92.2 µM; cytotoxicity (dead cells): at the top concentration. In a few lines: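 Human lymphoblastoid LYMP1-003 cells (2500/well) were treated with compounds for 16 hr at 37 C in complete medium. Dead-cell protease release was read by bis-AAF-R110 fluorescence (Ex/Em 485/520). AC50 came from Hill fits, normalized to DMSO and 15 uM tetraoctylammonium bromide.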
In the case of `CC(C)=O`, the “cytotoxicity (dead cells)” value was -2.2%.
In the case of `CCCCC/C=C\C/C=C\CCCCCCCC(=O)O`, the “cytotoxicity (dead cells)” value is 2.03%.
In the case of `CC(C)(C)NC(=O)[C@@H]1C[C@@H]2CCCC[C@@H]2CN1C[C@@H](O)[C@H](Cc1ccccc1)NC(=O)[C@H](CC(N)=O)NC(=O)c1ccc2ccccc2n1`, the Potency was 50.1 µM (active).
On to `CCCCCCCC/C=C\CCCCCCCC(=O)O`, for which the “cytotoxicity (dead cells)” value is -10.2%.
Regarding `CC1=C2[C@@H]([C@H](C)CC[C@H]2/C=C(\C)C(=O)O)[C@H](O)C1`, the “cytotoxicity (dead cells)” value is -0.984%.
Turning to `CCOC(C)=O`, the “cytotoxicity (dead cells)” value is 2.61%.
Take `Nc1ccn([C@H]2CS[C@@H](CO)O2)c(=O)n1`: the “cytotoxicity (dead cells)” value is -6.51%.
Turning to `O=S(=O)(O)O`, the Potency result was “inactive”.
With `O=C(O)CCC(=O)C(=O)O`, the “cytotoxicity (dead cells)” value is -12.9%.
As to `Cc1ccccc1`, the Potency entry was “inactive”.
On the same count and under the same terms, the same measure for `O=CCCCC=O`: 50.1 µM (active).
With `CC(O)CO` (stereo unspecified), the Potency result was “inactive”.
On to `IC(I)I`, for which the “cytotoxicity (dead cells)” value is -25.3%.
On to `CCCCCCCC(=O)O`, for which the Potency entry is “inactive”.

Another assay can be described thus: MultiTox-Fluor Cytotoxicity Assay - LYMP1-003 - Live Cells (AID 962).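 Note: cells exposed to compound for 16 hours at 37 °C; 0% = DMSO only and full loss = 92 µM tetraoctylammonium bromide; cytotoxic hits lower the live-cell protease signal.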 The following applies: LYMP1-003 lymphoblastoid cells, MultiTox-Fluor live-cell protease fluorescence; series mostly up to 92.2 µM; activity change, negative = fewer live cells: at the top concentration. In a few lines: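 Readout: live-cell fluorescence (Ex/Em=405/510) from GF-AFC cleavage after 60 min MultiTox-Fluor reagent at room temperature. Lymphoblastoid LYMP1-003 cells, 16 hr compound treatment, 37 C. Concentration-response fitted to standard Hill equation for AC50.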
`CC(C)=O`: the “activity change, negative = fewer live cells” value is -4.43%.
On the same count and under the same terms, the same measure for `CCCCC/C=C\C/C=C\CCCCCCCC(=O)O`: -3.86%; for `CCCCCCCC/C=C\CCCCCCCC(=O)O`: -4.66%; for `CC1=C2[C@@H]([C@H](C)CC[C@H]2/C=C(\C)C(=O)O)[C@H](O)C1`: -2.92%.
With `CCOC(C)=O`, the “activity change, negative = fewer live cells” value is -3.84%.
As to `Nc1ccn([C@H]2CS[C@@H](CO)O2)c(=O)n1`, the “activity change, negative = fewer live cells” value was -7.49%.
For `O=S(=O)(O)O`, the compound was classed as inactive.
With `O=C(O)CCC(=O)C(=O)O`, the “activity change, negative = fewer live cells” value was -7.49%.
Turning to `Cc1ccccc1`, the compound was called inactive.
As to `O=CCCCC=O`, the “activity change, negative = fewer live cells” value was -27.3%.
Still for that read-out and setting: the same measure for `CC1=C(/C=C/C(C)=C/C=C/C(C)=C/CO)C(C)(C)CCC1`: -11.2%.
As to `CC(O)CO` (stereo unspecified), the outcome was inactive.
Consider `IC(I)I`, for which the “activity change, negative = fewer live cells” value is -9.35%.
On to `CCCCCCCC(=O)O`, for which the result was inactive.
Take `CCOc1ccc2c(c1)C(C)=CC(C)(C)N2`: the “activity change, negative = fewer live cells” value was -3.18%.

A short description of the next assay: Cell Viability - LYMP1-003 - Assay at 24 hr (AID 963).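 Note: plate controls were DMSO only for no effect and tetraoctylammonium bromide positive control for full effect.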 The settings on record: LYMP1-003 lymphoblastoid cell viability; series mostly up to 92.2 µM; viability change, negative = cytotoxic: at the top concentration. The essentials: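 CellTiter-Glo luminescence (intracellular ATP) read after 24 hr, 37 C compound exposure of 2500 LYMP1-003 human lymphoblastoid cells/well in complete medium; qHTS concentration series; AC50 via standard Hill equation.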
Consider `CC(C)=O`, for which the “viability change, negative = cytotoxic” value was -1.42%.
Regarding `CCCCC/C=C\C/C=C\CCCCCCCC(=O)O`, the “viability change, negative = cytotoxic” value was 0.101%.
As to `CCCCCCCC/C=C\CCCCCCCC(=O)O`, the “viability change, negative = cytotoxic” value is -5.63%.
Still for that read-out and setting: the same measure for `CC1=C2[C@@H]([C@H](C)CC[C@H]2/C=C(\C)C(=O)O)[C@H](O)C1`: -7.52%.
Still for that read-out and setting: as for `CCOC(C)=O`, the figure is 6.72%.
Consider `Nc1ccn([C@H]2CS[C@@H](CO)O2)c(=O)n1`, for which the “viability change, negative = cytotoxic” value is -0.813%.
Take `O=S(=O)(O)O`: the result was inactive.
Take `O=C(O)CCC(=O)C(=O)O`: the “viability change, negative = cytotoxic” value is -1.27%.
Consider `Cc1ccccc1`, for which the result was inactive.
In the case of `O=CCCCC=O`, the “viability change, negative = cytotoxic” value is -9.67%.
The same measure, in the same setting: the same measure for `CC1=C(/C=C/C(C)=C/C=C/C(C)=C/CO)C(C)(C)CCC1`: -17.7%.
For `CC(O)CO` (stereo unspecified), the compound was called inactive.
For the compound `IC(I)I`, the “viability change, negative = cytotoxic” value is -8.48%.
With `CCCCCCCC(=O)O`, the compound was classed as inactive.
For the compound `CCOc1ccc2c(c1)C(C)=CC(C)(C)N2`, the “viability change, negative = cytotoxic” value was -18.6%.

The next assay is described as follows: Cell Viability - LYMP1-003 - Assay at 40 hr (AID 964). For activity change, negative = cytotoxic: % is set by controls: 0 for no effect and ±100 for the full control effect. Note: nearly all actives have a fitted effect of over 60% in size. Note: potency is the fitted concentration of half-maximal effect. The settings on record: LYMP1-003 lymphoblastoid viability; series mostly up to 92.2 µM; activity change, negative = cytotoxic: at the top concentration. In a few lines: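 LYMP1-003 lymphoblastoid cells, 2500/well; 5 hr preincubation, 40 hr compound exposure, 37 C; CellTiter-Glo 30 min RT; luminescence; Hill-fit AC50. Positive control tetraoctylammonium bromide.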
Take `CC(C)=O`: the “activity change, negative = cytotoxic” value is -9.19%.
Same read-out and setting: the same measure for `CCCCC/C=C\C/C=C\CCCCCCCC(=O)O`: -12.5%.
For the compound `CC(C)(C)NC(=O)[C@@H]1C[C@@H]2CCCC[C@@H]2CN1C[C@@H](O)[C@H](Cc1ccccc1)NC(=O)[C@H](CC(N)=O)NC(=O)c1ccc2ccccc2n1`, the Potency was 50.1 µM (active).
On to `CCCCCCCC/C=C\CCCCCCCC(=O)O`, for which the “activity change, negative = cytotoxic” value was -7.69%.
The same measure, in the same setting: the same measure for `CC1=C2[C@@H]([C@H](C)CC[C@H]2/C=C(\C)C(=O)O)[C@H](O)C1`: -3.71%; for `CCOC(C)=O`: -6.03%; for `Nc1ccn([C@H]2CS[C@@H](CO)O2)c(=O)n1`: -1.87%.
Take `O=S(=O)(O)O`: the Potency result is “inactive”.
`O=C(O)CCC(=O)C(=O)O`: the “activity change, negative = cytotoxic” value was 1.22%.
Consider `Cc1ccccc1`, for which the Potency result was “inactive”.
Take `O=CCCCC=O`: the “activity change, negative = cytotoxic” value was -13.6%.
`CC(O)CO` (stereo unspecified): the Potency entry was “inactive”.
`IC(I)I`: the “activity change, negative = cytotoxic” value was -10.4%.
With `CCCCCCCC(=O)O`, the Potency entry is “inactive”.

The nature of the next assay: Cell Viability - LYMP2-003 (AID 965).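 For activity change, negative = cytotoxicity: 0% = DMSO only and full effect = 92 µM tetraoctylammonium bromide.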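 Note: cells exposed to compounds for 24 h before reading; nearly all actives have a fitted effect of over 50% in size.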 Note: potency is the fitted concentration of half-maximal effect. The settings on record: LYMP2-003 lymphoblastoid cell viability; series mostly up to 92.2 µM; activity change, negative = cytotoxicity: at the top concentration. In a few lines:
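Seed 2500 lymphoblastoid cells/well; incubate 5 hr, 37 C; add compounds; incubate 24 hr, 37 C; add CellTiter-Glo, 30 min RT; read luminescence. AC50 from Hill fit.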
Regarding `CC(C)=O`, the “activity change, negative = cytotoxicity” value is 21.5%.
The same measure, in the same setting: the same measure for `CCCCC/C=C\C/C=C\CCCCCCCC(=O)O`: -6.56%.
On the same count and under the same terms, the same measure for `CCCCCCCC/C=C\CCCCCCCC(=O)O`: 10.6%.
As for `CC1=C2[C@@H]([C@H](C)CC[C@H]2/C=C(\C)C(=O)O)[C@H](O)C1`, the “activity change, negative = cytotoxicity” value is 11.6%.
On the same count and under the same terms, as for `CCOC(C)=O`, the figure is 11.1%.
The same measure, in the same setting: the same measure for `Nc1ccn([C@H]2CS[C@@H](CO)O2)c(=O)n1`: 13.9%.
Take `O=S(=O)(O)O`: the Potency result was “inactive”.
Take `O=C(O)CCC(=O)C(=O)O`: the “activity change, negative = cytotoxicity” value is 25.9%.
With `Cc1ccccc1`, the Potency entry is “inactive”.
On the same count and under the same terms, the same measure for `O=CCCCC=O`: 39.8 µM (active); for `CC1=C(/C=C/C(C)=C/C=C/C(C)=C/CO)C(C)(C)CCC1`: 50.1 µM (active).
As for `CC(O)CO` (stereo unspecified), the Potency result was “inactive”.
`IC(I)I`: the “activity change, negative = cytotoxicity” value was 14.3%.
`CCCCCCCC(=O)O`: the Potency result is “inactive”.
As for `CCOc1ccc2c(c1)C(C)=CC(C)(C)N2`, the “activity change, negative = cytotoxicity” value was -14.8%.

A further assay in a line: Cell Viability - LYMP2-004 (AID 966).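 For activity change, negative = cytotoxicity: plate controls were DMSO only for no effect and tetraoctylammonium bromide control for full effect.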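 Note: cells exposed to compound for 24 h; nearly all actives have a fitted effect of over 65% in size.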 Note: potency is the fitted concentration of half-maximal effect. The following applies: LYMP2-004 lymphoblastoid cell viability, qHTS; series mostly up to 92.2 µM; activity change, negative = cytotoxicity: at the top concentration. The essentials:
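Luminescent ATP read-out (CellTiter-Glo, 30 min RT) after 24 hr compound exposure at 37 C; 2500 lymphoblastoid cells/well, complete medium. Decrease in ATP = cytotoxicity; AC50 from standard Hill model.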
Consider `CC(C)=O`, for which the “activity change, negative = cytotoxicity” value is -4.23%.
Take `CCCCC/C=C\C/C=C\CCCCCCCC(=O)O`: the “activity change, negative = cytotoxicity” value was 0.288%.
On to `CCCCCCCC/C=C\CCCCCCCC(=O)O`, for which the “activity change, negative = cytotoxicity” value is 6.28%.
Still for that read-out and setting: the same measure for `CC1=C2[C@@H]([C@H](C)CC[C@H]2/C=C(\C)C(=O)O)[C@H](O)C1`: 18.7%; for `CCOC(C)=O`: 13.5%.
Take `Nc1ccn([C@H]2CS[C@@H](CO)O2)c(=O)n1`: the “activity change, negative = cytotoxicity” value is 11.4%.
Consider `O=S(=O)(O)O`, for which the Potency entry was “inactive”.
Take `O=C(O)CCC(=O)C(=O)O`: the “activity change, negative = cytotoxicity” value is 16.9%.
Take `O=CCCCC=O`: the Potency was 25.1 µM (active).
Still for that read-out and setting: the same measure for `CC1=C(/C=C/C(C)=C/C=C/C(C)=C/CO)C(C)(C)CCC1`: 39.8 µM (active); for `CC(O)CO` (stereo unspecified): “inactive”.
Turning to `IC(I)I`, the “activity change, negative = cytotoxicity” value was -1.71%.
For the compound `CCCCCCCC(=O)O`, the Potency entry is “inactive”.
For the compound `CCOc1ccc2c(c1)C(C)=CC(C)(C)N2`, the “activity change, negative = cytotoxicity” value is -1.62%.
